Assay results as given in PubChem BioAssay (NCI).
Compounds without any hit were thinned out: in the full panel of roughly 83,000, 20% have a hit.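 Note: values are percent growth. 100 is the growth of untreated cells, values between 100 and 0 indicate rising inhibition; between -100 and 0 indicates cell death.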 A number with no mark means an inactive call. Calls of active or inactive are those of the source. Rule for the calls: active = growth percent below 10; inactive = the rest.

Legend:
Assay in all cases: NCI-60 one-dose screen, 48 h (100 = growth as untreated, 0 = no growth, -100 = all killed)
Details in all cases: 10 µM unless noted
[1] = tested on: SR leukemia
[2] = tested on: RPMI-8226 leukemia
[3] = tested on: OVCAR-8 ovarian
[4] = tested on: OVCAR-5 ovarian
[5] = tested on: OVCAR-4 ovarian
[6] = tested on: SK-OV-3 ovarian
[7] = tested on: IGROV1 ovarian
[8] = tested on: OVCAR-3 ovarian
[9] = tested on: HS 578T breast
[10] = tested on: NCI/ADR-RES ovarian
[11] = tested on: T-47D breast
[12] = tested on: BT-549 breast
[13] = tested on: MDA-MB-435 melanoma
[14] = tested on: SW-620 colon
[15] = tested on: MCF7 breast
[16] = tested on: HCT-116 colon
[17] = tested on: HCC-2998 colon
[18] = tested on: KM12 colon
[19] = tested on: MDA-MB-468 breast

SMILES | growth [1] | growth [2] | growth [3] | growth [4] | growth [5] | growth [6] | growth [7] | growth [8] | growth [9] | growth [10] | growth [11] | growth [12] | growth [13] | growth [14] | growth [15] | growth [16] | growth [17] | growth [18] | growth [19]
N=C1N=C(SCc2nc3ccccc3[nH]2)NC(=O)/C1=C/c1ccc(Cl)cc1 | 98.7% | 96.9% | 102% | 113% | 95.6% | 111% | 110% | 114% | 98.3% | 100% | 93.2% | 114% | 102% | 98.5% | 96.9% | 105% | 109% | 104% | 116%
COc1ccc(/C=C2\C(=N)N=C(SCc3nc4ccccc4[nH]3)NC2=O)cc1 | 103% | 95.8% | 107% | 119% | 102% | 116% | 114% | 110% | 99.5% | 104% | 87.9% | 106% | 105% | 98.8% | 99.1% | 105% | 116% | 105% | 119%
CC1(C)CC[C@]2(C(=O)O)CC[C@]3(C)C(=CCC4[C@@]5(C)C[C@@H](O)[C@@H]6OC(c7ccccc7Br)OC[C@@]6(C)C5CC[C@]43C)C2C1 (some centres undefined) | 12.5% | 8.21% (active) | 14.7% | 36% | 33.1% | 40.2% | 35% | 9.3% (active) | 31.9% | 11.5% | 20.4% | 13.5% | 28% | 19.5% | 7.28% (active) | 6.88% (active) | 18.8% | 16.9% | 18.4%
Cc1occc1C(=O)NN1C(=O)/C(=C/C=C/c2ccc([N+](=O)[O-])o2)SC1=S | 5.76% (active) | -8.57% (active) | -53.9% (active) | -93.3% (active) | -85% (active) | 20.1% | -87.6% (active) | -100% (active) | 19.4% | -6.81% (active) | -15.9% (active) | -91% (active) | -66.2% (active) | -43.2% (active) | -33% (active) | -73.2% (active) | -75% (active) | -66.2% (active) | -52.3% (active)
CCC(C)(C)c1ccc(OCCCCCCN2CCN(c3ccncc3)CC2)cc1 | -27.5% (active) | -44.5% (active) | 54% | 65.7% | 47.7% | 38.5% | 49.8% | 38% | -7.9% (active) | 19% | -44.4% (active) | -44.2% (active) | -0.134% (active) | -62% (active) | -58.1% (active) | -69.3% (active) | -74.1% (active) | 7.93% (active) | -81.5% (active)
CC1[C@H]2[C@H](C[C@H]3[C@@H]4CC=C5c6sc(Nc7ccccc7F)nc6CC[C@]5(C)[C@H]4CC[C@@]32C)O[C@]12CC[C@@H](C)CO2 (some centres undefined) | 4.49% (active) | -16.2% (active) | -83.4% (active) | -67.1% (active) | -42.9% (active) | -19.5% (active) | -37.6% (active) | -74.3% (active) | -16.1% (active) | -33.9% (active) | -60.2% (active) | 55.2% | -83.5% (active) | -75.4% (active) | -66.8% (active) | -94.3% (active) | -82.1% (active) | -90.7% (active) | -63.1% (active)
CCCCSc1nc(Nc2ccc(C(C)=O)cc2)c(C#N)c(-c2ccc(OC)cc2)n1 | 70.9% | 91% | 27.5% | 57.9% | -45.4% (active) | 106% | 38.5% | 20.8% | 66.1% | 58.1% | 64.3% | 75.3% | 75.4% | 63.2% | 65.4% | 32.5% | 98.4% | 95.3% | 67.5%
O=c1[nH]c2ccccc2cc1CSc1cccc(Nc2nccc(-c3ccc4ccccc4c3)n2)c1 | 89.5% | 49.4% | 74.9% | 114% | 69.4% | 115% | 102% | 117% | 105% | 51.4% | 60.9% | 85.4% | 87.9% | 105% | 85.1% | 79.7% | 97.3% | 95.9% | 80.4%
NS(=O)(=O)c1ccc(NNC(=O)CCC(=O)c2ccccc2)cc1 | 86.8% | 105% | 101% | 112% | 99.2% | 104% | 102% | 114% | 94.7% | 109% | 87.5% | 104% | 105% | 102% | 90.5% | 99% | 109% | 104% | 93.3%
CCCCCCn1c(O)c(N=Nc2nc(-c3cc4ccccc4oc3=O)cs2)c2ccccc21 | 12% | 60.9% | 34.1% | -53.2% (active) | -48.2% (active) | 96.9% | -62.4% (active) | -94.9% (active) | 60.5% | 50.2% | -12% (active) | -20.5% (active) | 26.3% | 56.2% | -18% (active) | -51.7% (active) | 37.8% | 13.6% | 45.3%
O=C(c1ccc(OCCN2CCOCC2)cc1)C1[C@H](c2ccc(Cl)cc2)[C@@H](c2ccccc2)NC12C(=O)Nc1ccc(Cl)cc12 (some centres undefined) | -46.3% (active) | 15.5% | 39% | 50.5% | 48.3% | 50.1% | 24% | 40.4% | 59.1% | 24.5% | 34.6% | 57.1% | 42% | 41.5% | 4.28% (active) | 11.5% | -30% (active) | 16.4% | -7.83% (active)
O=C1c2c(c3c4cc(F)ccc4oc3c3[nH]c4ccc(Br)cc4c23)C(=O)N1O | 4.45% (active) | 34.2% | 19.8% | 108% | 76.6% | 4.35% (active) | 46.3% | 67.2% | -4.24% (active) | 30.7% | 23.9% | 1.19% (active) | 37.1% | 34.9% | 15.6% | 34.5% | 63.5% | 34.5% | 46.4%
C=CC(=O)Nc1ccc(C)c(Oc2ccc(Cl)cc2)c1 | 24.3% | 23.8% | 38.5% | 64.8% | 56.2% | 77.4% | 46.4% | 36.6% | 51.8% | 37.3% | 41.8% | 22.8% | 43.9% | 43.8% | 36.8% | 52.1% | 58.4% | 47.2% | 10.2%
O=C(N=Nc1c(O)[nH]c2ccc([N+](=O)[O-])cc12)c1ccc2nc(-c3ccccc3)[nH]c2c1 | 30.9% | 110% | 65.1% | 107% | 45.8% | 96.9% | 76.9% | -13.2% (active) | 62.6% | 103% | 12.5% | 53.4% | 79.1% | 83.8% | 18.7% | 10.7% | 27.4% | 99.5% | 10.6%
CC1CN(c2oc(-c3ccc([N+](=O)[O-])cc3)nc2C#N)CC(C)O1 (centres undefined) | 83.3% | 101% | 103% | 107% | 102% | 110% | 103% | 110% | 94.4% | 95.4% | 97.4% | 107% | 100% | 102% | 88.4% | 108% | 101% | 103% | 125%
CCCCCCCCc1ccc(S(=O)(=O)Nc2ccc(CC)cc2C(=O)O)cc1 | 96.7% | 71.1% | 95.1% | 117% | 96% | 106% | 97.4% | 113% | 103% | 96% | 76.6% | 108% | 101% | 103% | 86% | 87.7% | 113% | 97.7% | 82.2%
